{
  "source": "the antibiotic and cytotoxicity screens of Wong et al. (2023)",
  "note": "The campaign covered roughly 39,000 compounds. About 3,300 (8.5%) were called active. The sample holds actives, similar compounds and a random draw of the others, so the mix is not that of the screen.",
  "data": [
    {"tested_on": "HepG2", "test": "cytotoxicity call (relative viability < 0.9)", "details": "10 µM", "values": [
      {"smiles": "COc1ccc(S(=O)(=O)N(C)C[C@@H]2Oc3ccc(NC(=O)Cn4cnnn4)cc3C(=O)N([C@H](C)CO)C[C@@H]2C)cc1", "cytotoxicity call": "inactive"},
      {"smiles": "C[C@@H]1CCCCO[C@H](CN(C)C(=O)Nc2cccc3ccccc23)[C@@H](C)CN([C@H](C)CO)C(=O)c2cc(NC(=O)Nc3cccc4ccccc34)ccc2O1", "cytotoxicity call": "inactive"},
      {"smiles": "CC(C)NC(=O)N(C)C[C@@H]1OCCCC[C@@H](C)Oc2ccc(NC(=O)C3CCCCC3)cc2C(=O)N([C@H](C)CO)C[C@H]1C", "cytotoxicity call": "inactive"},
      {"smiles": "Cc1ccc(S(=O)(=O)N[C@H](C(=O)NCCn2cc(-c3cccc(/C=C/C(=O)NO)c3)nn2)C(C)C)cc1", "cytotoxicity call": "inactive"},
      {"smiles": "C[C@H]1[C@H]([Si](C)(C)F)[C@@H](CCO)O[C@]12C(=O)N(Cc1cccc(N(C=O)c3ccccc3)c1)c1ccccc12", "cytotoxicity call": "inactive"},
      {"smiles": "COc1ccc([Si](C)(C)[C@@H]2[C@@H](CC(=O)N(CCO)Cc3ccccc3)O[C@]3(C(=O)N(C)c4c(Br)cc(C)cc43)[C@H]2C)cc1", "cytotoxicity call": "inactive"},
      {"smiles": "C[C@@H]1CN([C@H](C)CO)C(=O)c2cccc(NC(=O)Nc3ccc(C(F)(F)F)cc3)c2O[C@@H]1CN(C)C(=O)NC1CCCCC1", "cytotoxicity call": "active"},
      {"smiles": "C[C@H](CO)N1C[C@H](C)[C@@H](CN(C)S(=O)(=O)c2ccccc2)OCCCC[C@H](C)Oc2ccc(NS(=O)(=O)c3ccc(Cl)cc3)cc2C1=O", "cytotoxicity call": "inactive"},
      {"smiles": "COc1ccc([Si](C)(C)[C@H]2[C@H](CC(=O)N(CCO)Cc3ccccc3)O[C@@]3(C(=O)N(Cc4cccc(N5CCOC5=O)c4)c4ccccc43)[C@@H]2C)cc1", "cytotoxicity call": "inactive"},
      {"smiles": "COc1ccc(S(=O)(=O)N(C)C[C@H]2OCCCC[C@H](C)Oc3ccc(NC(=O)Nc4cccc5ccccc45)cc3C(=O)N([C@H](C)CO)C[C@@H]2C)cc1", "cytotoxicity call": "inactive"},
      {"smiles": "COc1ccc(S(=O)(=O)N(C)C[C@H]2OCCCC[C@@H](C)Oc3ccc(NC(=O)Nc4ccc5c(c4)OCO5)cc3C(=O)N([C@@H](C)CO)C[C@@H]2C)cc1", "cytotoxicity call": "active"},
      {"smiles": "C[C@H]1CN([C@@H](C)CO)C(=O)Cc2cc(NC(=O)Nc3cccc4ccccc34)ccc2O[C@H]1CN(C)C(=O)Nc1ccc2c(c1)OCO2", "cytotoxicity call": "inactive"},
      {"smiles": "C[C@@H]1CN([C@H](C)CO)C(=O)c2cc(NS(=O)(=O)c3ccc(Cl)cc3)ccc2O[C@@H]1CN(C)Cc1ccc(Cl)c(Cl)c1", "cytotoxicity call": "active"},
      {"smiles": "C[C@@H]1CN([C@@H](C)CO)C(=O)c2cc(NC(=O)C3CCCCC3)ccc2O[C@@H](C)CCCCO[C@@H]1CN(C)Cc1ccc(Cl)c(Cl)c1", "cytotoxicity call": "inactive"},
      {"smiles": "C[C@@H]1CN([C@H](C)CO)C(=O)c2cc(NS(=O)(=O)c3ccc(Cl)cc3)ccc2O[C@@H](C)CCCCO[C@@H]1CN(C)C(=O)c1ccncc1", "cytotoxicity call": "inactive"},
      {"smiles": "COc1ccc(C#Cc2ccc3c(c2)O[C@@H](CN(C)C(=O)c2ccccn2)[C@@H](C)CN([C@@H](C)CO)S3(=O)=O)cc1", "cytotoxicity call": "inactive"},
      {"smiles": "NCc1ccc(S(=O)(=O)N2CCOCC2)cc1", "cytotoxicity call": "inactive"},
      {"smiles": "O/N=C/c1c(Cl)cccc1Cl", "cytotoxicity call": "inactive"},
      {"smiles": "O=C(C[C@H]1CC[C@@H](NC(=O)c2cnccn2)[C@@H](CO)O1)NCc1ccccc1F", "cytotoxicity call": "inactive"},
      {"smiles": "CC(C)NC(=O)Cn1ccc([N+](=O)[O-])n1", "cytotoxicity call": "inactive"},
      {"smiles": "COC(=O)C1=C(C)NC(C)=C(C(=O)OCCCN2CCC(c3ccccc3)(c3ccccc3)CC2)[C@H]1c1cccc([N+](=O)[O-])c1", "cytotoxicity call": "active"},
      {"smiles": "C[C@@H]1CN([C@H](C)CO)C(=O)c2cc(NC(=O)Nc3ccc(C(F)(F)F)cc3)ccc2O[C@H]1CN(C)Cc1ccc(Cl)c(Cl)c1", "cytotoxicity call": "active"},
      {"smiles": "NC[C@@](O)(c1ccc(Cl)cc1)c1ccc(-c2cn[nH]c2)cc1", "cytotoxicity call": "active"},
      {"smiles": "COc1ccc(S(=O)(=O)N(C)C[C@H]2Oc3c(NC(=O)Nc4cccc5ccccc45)cccc3C(=O)N([C@H](C)CO)C[C@@H]2C)cc1", "cytotoxicity call": "active"},
      {"smiles": "Cc1ccc(S(=O)(=O)Nc2ccc3c(c2)C(=O)N([C@H](C)CO)C[C@@H](C)[C@H](CN(C)C(=O)NC2CCCCC2)OCCCC[C@H](C)O3)cc1", "cytotoxicity call": "inactive"},
      {"smiles": "C[C@H](CO)N1C[C@H](C)[C@@H](CN(C)Cc2ccc(Oc3ccccc3)cc2)Oc2ccc(NC(=O)Nc3ccc(F)cc3)cc2C1=O", "cytotoxicity call": "inactive"},
      {"smiles": "C[C@H](CO)N1C[C@H](C)[C@H](CN(C)Cc2ccc(C(F)(F)F)cc2)Oc2ccc(NC(=O)Nc3cccc4ccccc34)cc2CC1=O", "cytotoxicity call": "inactive"},
      {"smiles": "C#CC1(O)CCC2C3CCC4=C(CCC(=O)C4)C3CCC21C", "note": "(stereo not drawn)", "cytotoxicity call": "inactive"},
      {"smiles": "C[C@@H]1CCCCO[C@@H](CN(C)C(=O)Cc2ccccc2)[C@H](C)CN([C@@H](C)CO)C(=O)c2cc(NS(=O)(=O)c3cccs3)ccc2O1", "cytotoxicity call": "inactive"},
      {"smiles": "CC(C)NCCCC[C@H](NC(=O)[C@H]1CCC(=O)N[C@@H](Cc2ccccc2)C(=O)N[C@H](Cc2ccc(O)cc2)C(=O)N[C@@H](CCCCNC(C)C)C(=O)N[C@H](CCCN=C(N)N)C(=O)N[C@@H](Cc2ccc3ccccc3c2)C(=O)NCC(=O)N1)C(N)=O", "cytotoxicity call": "inactive"},
      {"smiles": "C[C@H](CO)N1C[C@H](C)[C@@H](CN(C)C(=O)CN(C)C)Oc2cc(C#Cc3ccc(F)cc3)ccc2S1(=O)=O", "cytotoxicity call": "inactive"},
      {"smiles": "C[C@@H]1CN([C@H](C)CO)C(=O)Cc2cc(NC(=O)Nc3ccccc3)ccc2O[C@@H]1CN(C)Cc1ccc(Cl)c(Cl)c1", "cytotoxicity call": "active"},
      {"smiles": "Cc1ccc(S(=O)(=O)N2C[C@H](O)COC[C@@H]3O[C@H](CC(=O)NCc4ccc(Cl)c(Cl)c4)CC[C@H]32)cc1", "cytotoxicity call": "active"},
      {"smiles": "COc1ccc(S(=O)(=O)Nc2ccc3c(c2)C(=O)N([C@@H](C)CO)C[C@@H](C)[C@@H](CN(C)C(=O)Nc2cccc4ccccc24)OCCCC[C@H](C)O3)cc1", "cytotoxicity call": "inactive"},
      {"smiles": "COC(=O)C1=C2CC[C@H](CO)NC(=O)N[C@H](Cc3ccccc3)C(=O)NCc3cn(nn3)C[C@H](Cc3ccccc3)NC(=O)c3oc(c(C(=O)OC)c3C(=O)OC)CC[C@H](CO)NC(=O)N[C@H](Cc3ccccc3)C(=O)NCc3cn(nn3)C[C@H](Cc3ccccc3)NC(=O)C(=C1C(=O)OC)O2", "cytotoxicity call": "inactive"},
      {"smiles": "C[C@@H](N)c1cnn(-c2ccccc2F)c1", "cytotoxicity call": "inactive"}
    ]}
  ]
}
